Test results: publication PMC7862700, “An all-to-all approach to the identification of sequence-specific readers for epigenetic DNA modifications on cytosine”

Columns and labels:
Test in all cases: DAPPL (digital affinity profiling via proximity ligation, sequencing); 10 mM Tris-HCl pH 7.5, 50 mM NaCl, 1 mM DTT, 4% glycerol, room temperature, 30 min; GST-TFs on glutathione beads, 16-mer random dsDNA library, 0.1% formaldehyde crosslink after washing; high values mean tight binding
FLI1 = target: T1, FLI1 (Homo sapiens, UniProt Q01543 1-452); conditions: protein: recombinant; tags: N-terminal GST; dsDNA, one strand shown
T1 sequence: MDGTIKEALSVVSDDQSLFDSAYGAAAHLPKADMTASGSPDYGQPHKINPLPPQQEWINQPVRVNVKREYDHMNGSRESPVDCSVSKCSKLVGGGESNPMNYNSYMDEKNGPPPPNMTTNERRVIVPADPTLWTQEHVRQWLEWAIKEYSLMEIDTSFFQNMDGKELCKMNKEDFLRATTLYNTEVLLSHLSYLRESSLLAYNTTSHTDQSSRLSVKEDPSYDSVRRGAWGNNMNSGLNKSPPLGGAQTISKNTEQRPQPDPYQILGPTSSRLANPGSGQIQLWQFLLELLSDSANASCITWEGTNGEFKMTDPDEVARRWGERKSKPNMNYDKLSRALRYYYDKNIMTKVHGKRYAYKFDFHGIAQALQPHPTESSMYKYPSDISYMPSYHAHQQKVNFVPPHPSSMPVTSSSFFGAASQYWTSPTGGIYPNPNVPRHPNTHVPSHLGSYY
How it was run: (§1)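 Binding signal is given per hexamer as its read frequency for a factor divided by its frequency in the tag-only sample. GST-fused human transcription factors were expressed in yeast, captured on glutathione beads, barcoded with DNA and pooled with that sample, then incubated with 200 nmole of a 16-mer random double-stranded DNA library in Tris/NaCl/DTT/glycerol buffer for 30 min at room temperature. The pools were then washed, crosslinked, proximity-ligated, amplified by PCR and sequenced on an Illumina NextSeq500.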

ELK1 = target: T2, ELK1 (Homo sapiens, UniProt P19419 1-428); conditions: protein: recombinant; tags: N-terminal GST; dsDNA, one strand shown
T2 sequence: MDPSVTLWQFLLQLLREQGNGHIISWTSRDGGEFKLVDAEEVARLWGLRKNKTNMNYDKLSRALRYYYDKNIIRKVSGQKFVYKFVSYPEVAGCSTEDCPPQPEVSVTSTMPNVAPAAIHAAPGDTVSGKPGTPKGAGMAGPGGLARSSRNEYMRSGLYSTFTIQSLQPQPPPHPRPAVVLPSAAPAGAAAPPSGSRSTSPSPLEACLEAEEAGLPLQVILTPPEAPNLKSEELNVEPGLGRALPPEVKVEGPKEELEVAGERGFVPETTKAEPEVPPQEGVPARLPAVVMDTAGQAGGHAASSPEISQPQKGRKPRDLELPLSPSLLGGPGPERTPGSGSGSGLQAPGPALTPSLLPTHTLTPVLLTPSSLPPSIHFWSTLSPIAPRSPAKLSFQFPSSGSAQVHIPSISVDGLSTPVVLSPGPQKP
How it was run: as §1

GABPA = target: T3, GABPA (Homo sapiens, UniProt Q06546 1-454); conditions: protein: recombinant; tags: N-terminal GST; dsDNA, one strand shown
T3 sequence: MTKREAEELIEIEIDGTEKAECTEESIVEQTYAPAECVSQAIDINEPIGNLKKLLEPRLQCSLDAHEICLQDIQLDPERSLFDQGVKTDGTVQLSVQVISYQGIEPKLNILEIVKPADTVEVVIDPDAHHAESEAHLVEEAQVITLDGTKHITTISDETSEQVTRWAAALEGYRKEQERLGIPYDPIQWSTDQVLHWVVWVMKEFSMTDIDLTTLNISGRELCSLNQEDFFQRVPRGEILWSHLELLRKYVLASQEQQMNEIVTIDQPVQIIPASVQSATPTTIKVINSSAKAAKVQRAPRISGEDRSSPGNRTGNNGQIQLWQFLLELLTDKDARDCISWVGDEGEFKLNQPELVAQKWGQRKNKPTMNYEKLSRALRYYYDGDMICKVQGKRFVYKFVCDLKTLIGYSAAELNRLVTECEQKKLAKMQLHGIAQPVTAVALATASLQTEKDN
How it was run: as §1

ERG = target: T4, ERG (Homo sapiens, UniProt P11308 1-479); conditions: protein: recombinant; tags: N-terminal GST; dsDNA, one strand shown
T4 sequence: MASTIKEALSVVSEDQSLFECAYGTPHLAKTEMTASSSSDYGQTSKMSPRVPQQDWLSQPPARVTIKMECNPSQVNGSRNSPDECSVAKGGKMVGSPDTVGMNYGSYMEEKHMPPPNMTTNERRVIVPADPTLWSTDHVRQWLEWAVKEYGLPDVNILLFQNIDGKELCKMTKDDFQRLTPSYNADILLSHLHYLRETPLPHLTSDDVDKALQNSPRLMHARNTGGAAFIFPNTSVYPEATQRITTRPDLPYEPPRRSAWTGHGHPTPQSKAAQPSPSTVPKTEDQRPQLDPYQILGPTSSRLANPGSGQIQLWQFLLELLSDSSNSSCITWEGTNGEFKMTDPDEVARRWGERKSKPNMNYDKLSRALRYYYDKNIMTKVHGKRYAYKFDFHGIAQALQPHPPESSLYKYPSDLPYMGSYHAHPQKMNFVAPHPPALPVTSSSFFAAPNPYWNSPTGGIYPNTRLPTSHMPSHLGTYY
How it was run: as §1

ELF1 = ELF1 (Homo sapiens, UniProt P32519 1-619); conditions: protein: recombinant; tags: N-terminal GST; dsDNA, one strand shown
Chain of ELF1 (P32519 whole entry): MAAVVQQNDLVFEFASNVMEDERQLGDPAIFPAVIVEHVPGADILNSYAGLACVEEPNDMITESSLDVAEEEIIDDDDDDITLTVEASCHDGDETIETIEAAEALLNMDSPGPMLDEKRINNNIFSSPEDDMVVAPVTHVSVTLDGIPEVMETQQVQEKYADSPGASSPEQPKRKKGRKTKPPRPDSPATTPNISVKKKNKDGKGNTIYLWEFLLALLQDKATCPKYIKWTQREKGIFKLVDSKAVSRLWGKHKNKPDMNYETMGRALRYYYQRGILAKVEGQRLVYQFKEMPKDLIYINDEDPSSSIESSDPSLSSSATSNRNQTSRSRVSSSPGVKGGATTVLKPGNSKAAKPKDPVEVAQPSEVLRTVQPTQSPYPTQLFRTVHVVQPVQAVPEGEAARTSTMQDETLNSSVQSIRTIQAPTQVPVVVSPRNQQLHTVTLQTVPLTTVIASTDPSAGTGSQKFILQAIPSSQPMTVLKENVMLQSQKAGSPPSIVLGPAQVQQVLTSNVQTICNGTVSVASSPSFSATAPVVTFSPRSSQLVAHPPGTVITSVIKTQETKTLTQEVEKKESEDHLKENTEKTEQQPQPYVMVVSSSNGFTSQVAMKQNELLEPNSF
How it was run: as §1

EHF = target: T5, EHF (Homo sapiens, UniProt Q9NZC4 1-300); conditions: protein: recombinant; tags: N-terminal GST; dsDNA, one strand shown
T5 sequence: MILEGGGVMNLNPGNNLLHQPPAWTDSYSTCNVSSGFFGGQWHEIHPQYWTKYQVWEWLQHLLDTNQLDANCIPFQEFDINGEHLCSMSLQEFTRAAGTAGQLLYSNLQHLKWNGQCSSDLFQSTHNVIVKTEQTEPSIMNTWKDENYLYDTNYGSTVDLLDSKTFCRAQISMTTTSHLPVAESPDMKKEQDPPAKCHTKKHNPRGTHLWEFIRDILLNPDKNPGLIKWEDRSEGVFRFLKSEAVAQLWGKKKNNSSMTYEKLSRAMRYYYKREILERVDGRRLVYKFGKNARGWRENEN
How it was run: as §1

SPI1 = SPI1 (Homo sapiens, UniProt P17947 1-270); conditions: protein: recombinant; tags: N-terminal GST; dsDNA, one strand shown
How it was run: as §1

SPIB = SPIB (Homo sapiens, UniProt Q01892 1-262); conditions: protein: recombinant; tags: N-terminal GST; dsDNA, one strand shown
Chain of SPIB (Q01892 whole entry): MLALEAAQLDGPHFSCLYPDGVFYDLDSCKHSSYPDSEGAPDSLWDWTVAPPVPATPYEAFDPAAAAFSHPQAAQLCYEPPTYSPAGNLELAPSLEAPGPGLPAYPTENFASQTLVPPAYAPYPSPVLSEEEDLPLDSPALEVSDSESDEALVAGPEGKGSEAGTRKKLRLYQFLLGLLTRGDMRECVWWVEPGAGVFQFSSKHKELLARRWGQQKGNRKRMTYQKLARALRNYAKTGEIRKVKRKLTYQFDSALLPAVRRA
How it was run: as §1

ELK3 = target: T6, ELK3 (Homo sapiens, UniProt P41970 1-407); conditions: protein: recombinant; tags: N-terminal GST; dsDNA, one strand shown
T6 sequence: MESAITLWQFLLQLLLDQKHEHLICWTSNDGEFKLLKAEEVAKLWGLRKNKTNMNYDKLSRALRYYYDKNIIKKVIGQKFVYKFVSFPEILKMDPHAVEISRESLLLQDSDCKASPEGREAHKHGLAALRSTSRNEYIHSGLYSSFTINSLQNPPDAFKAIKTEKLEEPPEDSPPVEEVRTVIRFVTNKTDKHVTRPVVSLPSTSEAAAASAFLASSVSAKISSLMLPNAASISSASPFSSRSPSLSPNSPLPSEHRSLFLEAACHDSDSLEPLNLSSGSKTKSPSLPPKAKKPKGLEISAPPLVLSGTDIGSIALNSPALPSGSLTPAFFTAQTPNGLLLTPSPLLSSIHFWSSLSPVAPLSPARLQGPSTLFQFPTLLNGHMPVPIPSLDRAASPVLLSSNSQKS
How it was run: as §1

FEV = target: T7, FEV (Homo sapiens, UniProt Q99581 1-238); conditions: protein: recombinant; tags: N-terminal GST; dsDNA, one strand shown
T7 sequence: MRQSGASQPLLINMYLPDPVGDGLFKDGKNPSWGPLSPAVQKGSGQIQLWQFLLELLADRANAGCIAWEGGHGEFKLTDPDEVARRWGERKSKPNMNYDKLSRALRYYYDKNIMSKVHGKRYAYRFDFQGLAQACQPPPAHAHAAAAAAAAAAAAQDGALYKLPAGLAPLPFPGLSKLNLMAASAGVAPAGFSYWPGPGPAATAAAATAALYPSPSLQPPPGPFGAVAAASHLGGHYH
How it was run: as §1

ETV5 = ETV5 (Homo sapiens, UniProt P41161 1-510); conditions: protein: recombinant; tags: N-terminal GST; dsDNA, one strand shown
Chain of ETV5 (P41161 whole entry): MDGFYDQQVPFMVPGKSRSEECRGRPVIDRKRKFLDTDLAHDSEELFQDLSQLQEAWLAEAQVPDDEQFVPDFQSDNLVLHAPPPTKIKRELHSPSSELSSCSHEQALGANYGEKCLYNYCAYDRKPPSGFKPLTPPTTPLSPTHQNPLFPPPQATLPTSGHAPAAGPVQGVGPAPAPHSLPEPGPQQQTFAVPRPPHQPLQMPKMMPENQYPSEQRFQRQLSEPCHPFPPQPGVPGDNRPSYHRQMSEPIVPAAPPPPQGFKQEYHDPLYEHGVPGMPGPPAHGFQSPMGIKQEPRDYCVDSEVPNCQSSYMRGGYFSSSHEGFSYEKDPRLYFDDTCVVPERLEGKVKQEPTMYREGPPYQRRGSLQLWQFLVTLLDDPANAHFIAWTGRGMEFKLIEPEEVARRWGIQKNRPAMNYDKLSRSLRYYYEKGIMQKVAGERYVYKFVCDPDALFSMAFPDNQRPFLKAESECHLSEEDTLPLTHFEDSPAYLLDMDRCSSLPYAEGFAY
How it was run: as §1

HSF1 = HSF1 (Homo sapiens, UniProt Q00613 1-529); conditions: protein: recombinant; tags: N-terminal GST; chain copies: 3; dsDNA, one strand shown
Chain of HSF1 (Q00613 whole entry): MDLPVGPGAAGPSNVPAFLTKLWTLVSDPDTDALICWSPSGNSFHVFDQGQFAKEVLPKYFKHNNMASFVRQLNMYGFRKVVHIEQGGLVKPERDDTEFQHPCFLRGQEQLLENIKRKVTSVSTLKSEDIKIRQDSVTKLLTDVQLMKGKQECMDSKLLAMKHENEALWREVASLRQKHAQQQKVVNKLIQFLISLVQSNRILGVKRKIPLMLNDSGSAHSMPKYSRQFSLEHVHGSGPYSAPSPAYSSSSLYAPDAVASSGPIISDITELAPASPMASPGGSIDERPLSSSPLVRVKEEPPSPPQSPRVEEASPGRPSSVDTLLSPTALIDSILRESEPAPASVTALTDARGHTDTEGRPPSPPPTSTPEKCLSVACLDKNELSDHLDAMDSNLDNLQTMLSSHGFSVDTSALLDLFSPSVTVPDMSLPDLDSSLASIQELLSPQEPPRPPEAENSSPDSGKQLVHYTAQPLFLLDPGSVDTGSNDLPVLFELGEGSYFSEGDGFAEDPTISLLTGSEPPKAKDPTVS
How it was run: as §1

SPIC = target: T8, SPIC (Homo sapiens, UniProt Q8N5J4 1-248); conditions: protein: recombinant; tags: N-terminal GST; dsDNA, one strand shown
T8 sequence: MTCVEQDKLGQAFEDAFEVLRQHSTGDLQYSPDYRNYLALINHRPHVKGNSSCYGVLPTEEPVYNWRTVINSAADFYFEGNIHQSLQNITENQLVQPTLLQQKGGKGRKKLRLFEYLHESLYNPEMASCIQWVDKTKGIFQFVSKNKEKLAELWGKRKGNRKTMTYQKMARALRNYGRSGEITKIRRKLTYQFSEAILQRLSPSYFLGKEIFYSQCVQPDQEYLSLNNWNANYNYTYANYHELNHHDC
How it was run: as §1

ELF4 = ELF4 (Homo sapiens, UniProt Q99607 1-663); conditions: protein: recombinant; tags: N-terminal GST; dsDNA, one strand shown
Chain of ELF4 (Q99607 whole entry): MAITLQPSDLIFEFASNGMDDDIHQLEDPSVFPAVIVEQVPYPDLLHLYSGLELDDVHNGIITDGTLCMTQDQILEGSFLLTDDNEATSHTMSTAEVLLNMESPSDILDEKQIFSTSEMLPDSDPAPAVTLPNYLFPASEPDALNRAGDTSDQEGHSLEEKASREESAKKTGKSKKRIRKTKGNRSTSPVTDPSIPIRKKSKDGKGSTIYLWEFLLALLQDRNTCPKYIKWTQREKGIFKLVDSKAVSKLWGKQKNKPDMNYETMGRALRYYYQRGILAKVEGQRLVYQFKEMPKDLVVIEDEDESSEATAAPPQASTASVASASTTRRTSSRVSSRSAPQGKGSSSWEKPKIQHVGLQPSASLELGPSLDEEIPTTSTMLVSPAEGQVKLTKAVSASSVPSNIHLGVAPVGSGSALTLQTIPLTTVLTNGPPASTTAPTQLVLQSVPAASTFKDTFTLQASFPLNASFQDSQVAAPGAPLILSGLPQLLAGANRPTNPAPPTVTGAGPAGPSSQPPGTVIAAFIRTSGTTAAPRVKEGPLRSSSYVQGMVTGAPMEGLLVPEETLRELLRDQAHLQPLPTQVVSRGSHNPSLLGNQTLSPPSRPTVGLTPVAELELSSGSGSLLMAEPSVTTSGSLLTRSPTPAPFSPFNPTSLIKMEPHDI
How it was run: as §1

ELK4 = target: T9, ELK4 (Homo sapiens, UniProt P28324-2 1-405); conditions: protein: recombinant; tags: N-terminal GST; dsDNA, one strand shown
T9 sequence: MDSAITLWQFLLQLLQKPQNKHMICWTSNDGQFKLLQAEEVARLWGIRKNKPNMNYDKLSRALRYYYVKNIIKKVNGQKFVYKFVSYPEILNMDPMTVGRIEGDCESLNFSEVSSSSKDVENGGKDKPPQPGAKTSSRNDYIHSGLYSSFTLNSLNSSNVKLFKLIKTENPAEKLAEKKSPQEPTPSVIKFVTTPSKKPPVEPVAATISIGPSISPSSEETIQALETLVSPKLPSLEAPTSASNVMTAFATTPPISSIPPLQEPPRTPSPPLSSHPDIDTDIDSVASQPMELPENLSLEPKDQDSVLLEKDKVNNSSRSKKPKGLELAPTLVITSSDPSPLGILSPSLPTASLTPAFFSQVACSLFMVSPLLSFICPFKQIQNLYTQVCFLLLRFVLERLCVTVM
How it was run: as §1

ETV2 = target: T10, ETV2 (Homo sapiens, UniProt O00321 1-342); conditions: protein: recombinant; tags: N-terminal GST; dsDNA, one strand shown
T10 sequence: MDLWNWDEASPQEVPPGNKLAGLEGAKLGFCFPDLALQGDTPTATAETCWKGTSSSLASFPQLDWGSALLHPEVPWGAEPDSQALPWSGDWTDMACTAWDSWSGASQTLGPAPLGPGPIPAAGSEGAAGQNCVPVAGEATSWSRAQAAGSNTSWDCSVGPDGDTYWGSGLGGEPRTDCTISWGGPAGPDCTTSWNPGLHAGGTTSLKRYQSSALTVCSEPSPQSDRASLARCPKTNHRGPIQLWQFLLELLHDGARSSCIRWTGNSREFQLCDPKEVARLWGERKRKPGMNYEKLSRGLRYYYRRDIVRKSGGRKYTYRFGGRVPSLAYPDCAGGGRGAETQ
How it was run: as §1

ELF3 = target: T11, ELF3 (Homo sapiens, UniProt P78545 1-371); conditions: protein: recombinant; tags: N-terminal GST; dsDNA, one strand shown
T11 sequence: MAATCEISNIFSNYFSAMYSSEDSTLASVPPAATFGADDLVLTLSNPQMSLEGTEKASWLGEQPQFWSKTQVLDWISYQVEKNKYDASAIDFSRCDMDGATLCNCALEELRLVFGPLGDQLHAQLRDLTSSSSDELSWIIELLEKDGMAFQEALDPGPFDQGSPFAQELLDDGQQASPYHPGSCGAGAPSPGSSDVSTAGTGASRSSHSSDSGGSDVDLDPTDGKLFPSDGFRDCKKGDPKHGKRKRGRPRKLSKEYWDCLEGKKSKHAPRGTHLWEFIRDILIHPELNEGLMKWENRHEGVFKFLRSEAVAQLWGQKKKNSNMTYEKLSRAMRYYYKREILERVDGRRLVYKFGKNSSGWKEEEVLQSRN
How it was run: as §1

CRX = CRX (Homo sapiens, UniProt O43186 1-299); conditions: protein: recombinant; tags: N-terminal GST; dsDNA, one strand shown
Chain of CRX (O43186 whole entry): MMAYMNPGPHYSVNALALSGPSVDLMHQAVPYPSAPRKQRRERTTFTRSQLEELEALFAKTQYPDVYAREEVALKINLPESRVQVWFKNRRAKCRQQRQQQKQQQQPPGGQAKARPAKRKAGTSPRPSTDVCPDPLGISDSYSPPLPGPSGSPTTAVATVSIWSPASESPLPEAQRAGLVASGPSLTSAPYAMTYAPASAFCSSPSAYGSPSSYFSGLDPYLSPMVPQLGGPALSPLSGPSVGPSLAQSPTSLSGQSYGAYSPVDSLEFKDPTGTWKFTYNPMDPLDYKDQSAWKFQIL
How it was run: as §1

ETV1 = ETV1 (Homo sapiens, UniProt P50549 1-477); conditions: protein: recombinant; tags: N-terminal GST; dsDNA, one strand shown
Chain of ETV1 (P50549 whole entry): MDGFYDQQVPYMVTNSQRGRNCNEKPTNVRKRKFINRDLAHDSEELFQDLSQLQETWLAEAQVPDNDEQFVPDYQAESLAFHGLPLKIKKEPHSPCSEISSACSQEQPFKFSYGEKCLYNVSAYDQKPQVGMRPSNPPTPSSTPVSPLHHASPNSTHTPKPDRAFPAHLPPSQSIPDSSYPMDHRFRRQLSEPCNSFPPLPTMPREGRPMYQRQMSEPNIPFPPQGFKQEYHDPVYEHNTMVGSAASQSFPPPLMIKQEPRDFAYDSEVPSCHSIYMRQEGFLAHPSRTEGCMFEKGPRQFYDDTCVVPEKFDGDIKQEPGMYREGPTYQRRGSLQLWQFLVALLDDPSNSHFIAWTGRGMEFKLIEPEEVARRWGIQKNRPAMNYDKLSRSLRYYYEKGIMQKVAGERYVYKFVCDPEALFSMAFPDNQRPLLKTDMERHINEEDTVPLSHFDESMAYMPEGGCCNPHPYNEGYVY
How it was run: as §1

TCTAAA
binding signal (FLI1): 1.24 fold enrichment (6-mer frequency, TF over GST control) | binding signal (ELK1): 1.22 fold enrichment (6-mer frequency, TF over GST control) | binding signal (GABPA): 1.26 fold enrichment (6-mer frequency, TF over GST control) | binding signal (ERG): 1.24 fold enrichment (6-mer frequency, TF over GST control) | binding signal (ELF1): 1.21 fold enrichment (6-mer frequency, TF over GST control) | binding signal (EHF): 1.2 fold enrichment (6-mer frequency, TF over GST control) | binding signal (SPI1): 1.18 fold enrichment (6-mer frequency, TF over GST control) | binding signal (SPIB): 1.16 fold enrichment (6-mer frequency, TF over GST control) | binding signal (ELK3): 1.2 fold enrichment (6-mer frequency, TF over GST control) | binding signal (FEV): 1.15 fold enrichment (6-mer frequency, TF over GST control) | binding signal (ETV5): 1.15 fold enrichment (6-mer frequency, TF over GST control) | binding signal (HSF1): 1.46 fold enrichment (6-mer frequency, TF over GST control) | binding signal (SPIC): 1.46 fold enrichment (6-mer frequency, TF over GST control) | binding signal (ELF4): 1.27 fold enrichment (6-mer frequency, TF over GST control) | binding signal (ELK4): 1.3 fold enrichment (6-mer frequency, TF over GST control) | binding signal (ETV2): 1.27 fold enrichment (6-mer frequency, TF over GST control) | binding signal (ELF3): 1.14 fold enrichment (6-mer frequency, TF over GST control) | binding signal (CRX): 1.6 fold enrichment (6-mer frequency, TF over GST control) | binding signal (ETV1): 1.16 fold enrichment (6-mer frequency, TF over GST control)
